# Screening data deposited in PubChem BioAssay by National Center for Advancing Translational Sciences (NCATS).
# Integrin act MD: integrin-mediated muscular dystrophy alleviation activation; alpha7betagal myoblasts, beta-gal FDG fluorescence, 48 h; Potency, µM (highest dose often 38.3 µM), inactives show at the highest dose activation, hits mostly activators; actives 0.064% (n = 350,000); AID 624291; active = well fitted activation curve with a large enough effect; inconclusive = small, poorly fitted or top-dose-only effect; inactive = no such curve, though single readings can be large or run the other way;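 note: potency is the fitted concentration of half-maximal effect; 100% = response of the positive control SU9516; nearly all actives have a fitted effect of over 60% in size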
#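 alpha7betagal+/- myoblasts (passage 13, 250/well) treated 48 h at 37C with compounds at 1:260 dilution of DMSO stock. Lysed, then beta-galactosidase activity read as FDG fluorescence (ex 480/em 540) after 30 min, with pre-read for autofluorescence.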
# DRD3 agonist: activates the human D3 dopamine receptor; P35462; actives 0.58% (n = 410,000); AID 652048; max activation, %; D3R DiscoveRx beta-arrestin cells, luminescence, 90 min; in the data active = max activation above about 30%; note: 0% is about no effect
# Target sequence (P35462 whole entry, looked up): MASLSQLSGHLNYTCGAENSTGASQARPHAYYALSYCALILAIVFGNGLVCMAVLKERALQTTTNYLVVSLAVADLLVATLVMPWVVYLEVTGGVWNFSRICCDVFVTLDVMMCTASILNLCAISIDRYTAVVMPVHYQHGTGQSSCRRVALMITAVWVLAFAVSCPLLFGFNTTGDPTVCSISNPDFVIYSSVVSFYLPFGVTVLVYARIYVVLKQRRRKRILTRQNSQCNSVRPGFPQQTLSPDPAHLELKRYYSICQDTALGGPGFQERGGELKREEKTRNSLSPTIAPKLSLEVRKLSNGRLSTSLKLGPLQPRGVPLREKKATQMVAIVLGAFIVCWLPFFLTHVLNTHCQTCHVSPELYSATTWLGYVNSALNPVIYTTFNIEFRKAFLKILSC
#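 Agonist-mode cell screen: cells plated at 1500/well and incubated overnight at 37 °C, then exposed to library compounds for 90 min at 37 °C. Detection reagent was added for 30–60 min at room temperature, and luminescence was read.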
# D3 antag: blocks the human D3 dopamine receptor; P35462; D3R cells, DiscoveRx beta-arrestin luminescence, antagonist mode; stronger effect = lower value; max response, negative = inhibition, %; actives 2.5% (n = 360,000); AID 652054; in the data active = max response below about -50%; inconclusive = no clear call, values can overlap the other calls; note: % is set by controls: 0 for no effect and ±100 for the full control effect
#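 Cells expressing the human receptor were seeded at 1500 cells/well, incubated overnight at 37 degrees C in 5% CO2, then exposed to library compounds with dopamine controls for 90 minutes at 37 degrees C before luminescent detection.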
# Starred values were filed as active, the others as inactive; ? = inconclusive; . = no result given; ! = a repeat was not active; [ ] = another dose, or the depositor's remark. Rows were chosen to be rich in hits. Some 2.9% of all compounds tested hit in one or more screens of this group.
SMILES,Integrin act MD,DRD3 agonist,D3 antag
O=C(CN=C1NS(=O)(=O)c2ccccc21)OCC(=O)c1cc(F)ccc1F,-13%,-1,-7
CC(=O)N1c2ccc(S(=O)(=O)N3CCCCC3)cc2CC1C (centres undefined),25%,0,-15
CCCC(=O)C1=C(O)C(C(=O)OC)C(C)(C)CC1=NCCc1ccc(OC)c(OC)c1 (centres undefined),-14%,-3,-10
Brc1ccccc1OCCN1CCOCC1,-10%,2,?
COc1ccc(Cl)cc1NS(=O)(=O)c1cccc(C(=O)NCC(c2ccco2)N2CCCC2)c1 (centres undefined),-9%,-8,0
COc1cc(C(NC=O)C(=O)Nc2c(C)cccc2C)ccc1O (centres undefined),0%,2,-1
O=C(CCS(=O)(=O)c1ccc(Br)cc1)Nc1ccccn1,-1%,-6,-15
O=C(NC(=S)Nc1ccc(N2CCCCC2)c(Cl)c1)c1cccs1,-42%,-15,?
Cc1nnc(NC(=O)Oc2ccccc2)s1,-23%,-21,-16
COc1cc2[nH]c(=O)n(CCCC(=O)N3CC=C(c4ccccc4)CC3)c(=O)c2cc1OC,-27%,-8,1
COc1ccc(-c2ccc(OC)c([C@H]3[C@@H]4C=CCC[C@@]4(C)C(=O)N3Cc3ccccc3)c2)cc1OC,0%,-2,-2
Cc1ccc(OCCCN2CCCC2)c(C)c1,-38%,-10,-52*
CCc1nc2ccccc2c(C(=O)OCC(=O)Nc2cccc(S(=O)(=O)NC3=NCCCCC3)c2)c1C,-12%,45*,92
O=C(Nc1ccc(C(=O)N2CCOCC2)cc1)c1cnn2c(C(F)F)cc(-c3ccccc3)nc12,-18%,9,7
CO/N=C/c1cccn1-c1nccc(N(C)C)c1C#N,-13%,-10,0
COc1ccc(-c2csc3nc(C)n(-n4cccc4)c(=O)c23)cc1,-1%,0,9
COC(=O)Cn1nc(C)c2ccccc2c1=O,0%,1,-2
CC1CCCN(c2nc(-c3cccnc3)nc3scc(-c4ccccc4)c23)C1 (centres undefined),?,34*,17
O/N=C/c1cn(-c2ccc(Cl)cc2)nn1,-18%,6,2
CC(=O)c1ccc(NC(=O)Nc2ccc(Cl)cc2)cc1,3%,0,11
O=C(CSC1=Nc2ccccc2C2=NC(c3ccccc3)C(=O)N12)NC1CCCCC1 (centres undefined),3%,-4,-26
CSc1nc(N2CCOCC2)c2c3c(sc2n1)CCC3,0%,11,-65*
Cc1cc(OCCCCNC(C)C)cc(C(C)C)c1,-55%,-13,-69*
CN(CCOc1ccc(Br)cc1)CC(O)c1ccccc1 (centres undefined),-32%,-13,-18
CCN(CC)C(=O)c1[nH]cnc1C(=O)NCc1ccccc1,-14%,-3,-54*
SMILES,Integrin act MD,DRD3 agonist,D3 antag
Cn1c(=O)n(C)c2cc(CNCc3ccccc3Cl)ccc21,.,-16,.
Cc1ccc(-c2noc(-c3ccc(NCC4CCCO4)c([N+](=O)[O-])c3)n2)cc1 (centres undefined),.,-16,.
COC(=O)c1ccc(NC(=O)c2cccc(C)c2)cc1,14%,-2,-52*
CCC(c1nnnn1Cc1ccccc1)N1CCN(C/C=C/c2ccccc2)CC1 (centres undefined),.,-8,-99*
COc1cc(C(=O)NCC(c2ccco2)N(C)C)cc(OC)c1OC (centres undefined),5%,-8,3
O=C(Cn1nc2ccccc2n1)N/N=C/c1cc(Cl)cc([N+](=O)[O-])c1O,16%,-16,-83*
Cn1cccc1/C=N/NC(=O)Cn1cnc2ccccc21,6%,3,-75*
Cn1ncc2c(N3CCN(c4ccccc4F)CC3)ncnc21,3%,30*!,29
CCCCCCn1cc(CN2CC(N(C)C)CS2(=O)=O)nn1 (centres undefined),.,3,20
CC(CCc1ccccc1)NC(=O)Cn1ncc2c3ccccc3n(Cc3ccccc3)c2c1=O (centres undefined),.,1,.
CCOc1ccccc1C(=O)NC1CCN(Cc2ccccc2)CC1,-28%,-11,-73*
COc1ccc(/C=N/N2C(=O)CSC2=S)cc1Br,26%,37*,21
CCn1c(CNc2nc3ccccc3n2C(C)C)nc2ccccc21,12%,-13,-59*
CCOc1ccc(C(=O)CC(C(=O)O)N2CCCCC2)cc1 (centres undefined),-69%,-8,-16
O=C(NCC1COc2ccccc2O1)c1ccccc1 (centres undefined),6%[7.66 µM],1,12
